Screening results as filed in PubChem.
ELG1 repair inh = inhibitors of ELG1-dependent DNA repair in HEK293T cells; HEK293T ELG1-luciferase reporter, luminescence, 16 h; DNA damage induced by 5-fluorouridine; hit rate 2.3% among 330,000; Potency, µM (doses to about 46.1 µM), actives largely listed as inhibitors; also: nearly all actives have a fitted effect of over 55% in size
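Luminescence from the luciferase reporter, measured 30 min after ONE-Glo reagent at room temperature, was the read-out. Beforehand, 2,000 cells per well were exposed for 16 hr at 37 °C to 5-fluorouridine together with compound or vehicle.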
HT1080-NT tox = kills 2HG-producing HT-1080-NT fibrosarcoma cells | HT-1080-NT fibrosarcoma viability, CellTiter-Glo ATP luminescence, 48 h | Potency, µM (top dose mostly 46.1 µM), hits mostly cytotoxic | hit rate 1.6% among 360,000 | AID 686970;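 also: NT is the 2HG producing partner of a matched IDH1 knockdown line; nearly all actives have a fitted effect of over 55% in size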
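HT-1080-NT fibrosarcoma cells (2HG-overproducing), 750 cells/well in RPMI with 5% FBS, dosed after 2 h and incubated 48 h at 37C. CellTiter-Glo luminescence normalized to DMSO and no-cell wells; concentration-response curves fitted and classed.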
HT1080 IDH1KD tx = toxicity to HT-1080 IDH1 knockdown cells (counter line); Potency, µM (highest dose often 46.1 µM), actives largely listed as cytotoxic; AID 686971; HT-1080 IDH1 knockdown viability, ATP luminescence, 48 h; hit rate 2% among 360,000
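Viability of IDH1-knockdown HT-1080 fibrosarcoma cells was assessed by CellTiter-Glo after 48 h at 37 °C with titrated compound; concentration-effect curves were classified by fit quality and response size.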
IL-1B inflam inh = inhibitors of inflammasome signaling (IL-1 beta secretion). THP-1 LPS/ATP IL-1B secretion, AlphaLISA, 16 h; hits give low values. activity change, % at 57.5 µM. hit rate 4.7% among 360,000. AID 743279; in the data active = activity change below about -50%; inconclusive = mostly about -30% to -49%
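THP-1 cells pretreated 1 hr with compounds (up to 57.5 uM final), then stimulated with LPS (250 ng/mL final) plus ATP (1.25 mM final); secreted IL-1B measured by AlphaLISA after 16 hr, decreased signal indicating inhibition.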
DT40 TDP1 CPT = DT40-hTDP1 cell growth loss with CPT; hit rate 12% among 420,000; Potency, µM (highest dose often 46.2 µM), actives largely listed as inhibitors; chicken DT40 Tdp1-/-;hTDP1 cells + 20 nM CPT, ATP luminescence, 48 h; also: nearly all actives have a fitted effect of over 55% in size
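Chicken DT40 Tdp1-/- cells stably complemented with human TDP1 were seeded at 400 cells/well in medium containing 20 nM camptothecin, exposed to pin-transferred compounds, and grown at 37 °C for at least 48 hr. Viability was read as ATP luminescence.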
DT40 TDP1 no CPT = qHTS for Inhibitors of human tyrosyl-DNA phosphodiesterase 1 (TDP1): qHTS in cells in absence of CPT; Potency, µM (series often up to 46.2 µM), most hits filed as inhibitors; DT40 Tdp1-/- hTDP1 cells, no CPT, ATP luminescence, 48 h; hit rate 15% among 420,000; also: nearly all actives have a fitted effect of over 55% in size
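Stably hTDP1-transfected Tdp1-null chicken DT40 cells were treated with library compounds minus camptothecin and grown for at least 48 hr at 37 °C, after which cellular ATP was quantified by luminescence.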
Numbers stand for hits; 0 = inactive; ? = inconclusive; - = no result given; [ ] = dose if it differs, or a comment. This is a sample that favours compounds with a hit; in the whole collection about 19% have one here. Unless noted, calls follow the shape of the dose curve; as a rule, active = well fitted curve in the direction sought with a large enough effect; inconclusive = small, poorly fitted or top-dose-only effect, or another doubt; inactive = no such curve, though single readings can be large; an effect the other way counts as inactive or inconclusive.

SMILES	ELG1 repair inh	HT1080-NT tox	HT1080 IDH1KD tx	IL-1B inflam inh	DT40 TDP1 CPT	DT40 TDP1 no CPT
O=C(C[C@H]1C[C@H](C(=O)N2CCOCC2)[C@@]2(CCC3CCCC3)c3[nH]c4cc(-c5ccco5)ccc4c3CCN2C1=O)NCCc1ccccn1	?	21µM	?	-52	?	?
COc1cc(C2C(=O)N(C3CCC(C)CC3)CC(=O)N2CCc2ccc(Cl)cc2)ccc1OC(C)C (stereo unspecified)	-	-	-	-	0	0
CCC(C)C(NC(=O)CCC(=O)OCC(=O)[C@@]1(O)CCC2[C@@H]3CCC4=CC(=O)C=C[C@]4(C)C3[C@@H](O)C[C@@]21C)C(=O)O (stereo partly specified)	0	0	0	?	0	0
Cc1csc(NC(=O)CSc2nnc(NC(=O)COc3ccccc3)s2)n1	0	0	0	0	0	0
O=[N+]([O-])c1cc(S(=O)(=O)N2CCCCCC2)ccc1F	?	?	?	?	7.3µM	10µM
Cc1cc(C(O)c2ncc(-c3ccccc3)[nH]2)ccc1F (stereo unspecified)	-	0	0	0	16.4µM	?
COc1ccc(C(=O)OCC(=O)c2c(N)n(C)c(=O)n(C)c2=O)c(OC)c1OC	0	0	0	0	0	0
COc1ccc(CC(=O)NNS(=O)(=O)c2ccccc2[N+](=O)[O-])cc1OC	0	0	0	0	0	0
CCOc1ccc(NC(=O)Cn2cc(C(=O)c3ccc(C)c(C)c3)c(=O)c3cc(F)ccc32)cc1	-	-	-	-	0	?
Nc1ccc(N=Nc2ccccc2O)c(N)c1	-	?	?	0	0	0
O=C(COC(=O)c1ccccc1SCC(=O)N1CCCC1)Nc1ccc(OC(F)F)cc1	?	0	0	0	0	?
COc1ccc(S(N)(=O)=O)cc1C(=O)NNC(=O)C1COc2ccccc2O1 (stereo unspecified)	0	0	0	0	0	0
COc1ccc(-c2nc3ccccc3o2)cc1NC(=O)C(C)Oc1ccc(Cl)cc1Cl (stereo unspecified)	-	-	-	-	?	23µM
Cc1ccc(-c2cc(NC(=O)c3ccccc3[N+](=O)[O-])n[nH]2)cc1	0	0	0	0	?	20.6µM
CCCCNC(=O)C(NC(=O)c1ccc(C)cc1)C(=O)c1ccccc1 (stereo unspecified)	-	0	0	0	0	0
O=C(Nc1ccc(F)cc1)Nc1ccc(NC(=O)c2ccccc2O)cc1	0	0	0	0	0	0
COC(=O)c1cc(OC)c(OC)cc1NC(=O)c1cccc(OC)c1OC	?	0	0	0	?	5.8µM
CC1CN(S(=O)(=O)c2cccc(C(=O)N(CCc3ccccc3)Cc3ccccc3)c2)CC(C)O1 (stereo unspecified)	?	0	0	0	7.3µM	5.8µM
CCn1c2ccccc2c2cc(NC(=O)c3coc(=O)c(Br)c3)ccc21	0	-	-	-	-	-
COc1ccc(C(O)(C2CCCCC2)C(CN2CCOCC2)c2ccccc2)cc1 (stereo unspecified)	?	?	?	0	26µM	?
CC(Sc1nnnn1-c1ccccc1)C(=O)Nc1ccc(N2CCN(C)CC2)cc1 (stereo unspecified)	0	0	0	0	13µM	10.3µM
CC(=O)Nc1cccc(OCCCNC(=O)c2ccc(F)cc2)c1	?	0	0	0	0	0
COc1ccccc1CC(=O)N(Cc1ccccc1)c1cccc(C)c1	0	0	0	0	?	?
CC(C)Cn1c(-c2ccc(Br)cc2)c[nH]c1=S	0	0	0	0	16µM	15µM
CC(C)NC(=O)c1ccc(CN2CCC(Cc3ccccc3)CC2)cc1	0	0	0	0	0	0
SMILES	ELG1 repair inh	HT1080-NT tox	HT1080 IDH1KD tx	IL-1B inflam inh	DT40 TDP1 CPT	DT40 TDP1 no CPT
Cc1nc(SCC(=O)NCC2CCCO2)c2c3c(sc2n1)CCCC3 (stereo unspecified)	0	0	0	0	?	?
COC(=O)c1ccc(C(=O)N2CCc3c(C(=O)NC(C)c4ccco4)c(OC)cc(=O)n3CC2)cc1 (stereo unspecified)	-	-	-	-	0	0
COc1ccc2cc3c(N)nn(C(=O)C4CCC(C(C)(C)C)CC4)c3nc2c1 (stereo unspecified)	1.84µM	0	0	-86.0	9.2µM	18.4µM
O=C1C=CC(=Nc2ccc3c(c2)Cc2cc(F)ccc2-3)O1	-	0	0	0	5.2µM	7.3µM
COc1ccccc1CCNC(=O)Cc1c(C)c2cc3c(C(C)(C)C)coc3c(C)c2oc1=O	-	-	-	-	25.9µM	20.6µM
CN1C(=O)Cc2cc(S(=O)(=O)CCC(=O)Nc3ccc(Cl)c(C(F)(F)F)c3)ccc21	-	-	-	-	23µM	?
CCOc1ccc(NC(=O)Cn2c(=O)n(CCCCCC(=O)NCc3ccccc3)c(=O)c3sccc32)cc1	-	-	-	-	?	16µM
O=C(c1ccc(-c2cccc(C(F)(F)F)c2)o1)N1CCCC(C(F)(F)F)C1 (stereo unspecified)	0	0	0	0	?	?
COc1ccc(NC(=O)c2c(NC(=O)COc3ccc(Cl)cc3)sc3c2CCCCC3)cc1	-	-	-	-	?	0
CCOC(=O)C1CCN(C2=C(NS(=O)(=O)c3ccc(Br)cc3)C(=O)c3ccccc3C2=O)CC1	0	?	0	0	?	?
COc1cc2ccnc(C=NO)c2cc1OC	-	0	?	?	20.6µM	20.6µM
Cc1cc(C)c(NC(=O)C(C)n2nc(C)c3sc4ccccc4c3c2=O)c(C)c1 (stereo unspecified)	-	-	-	-	0	0
CC(=O)Nc1cccc(C(=O)NN2C(=O)NC3(CCC(C)CC3)C2=O)c1 (stereo unspecified)	-	0	0	0	0	0
Brc1ccc(-c2nc3ccc(Br)cn3c2Cc2ccccc2)cc1	-	?	?	0	?	21µM
CN(C)C1=NCCN1CCCC1CCCC1	0	0	0	0	?	11.6µM
O=C1NC[C@H](CCCCN2CCN(CCc3ccccc3)C(=O)C2=O)N(CCc2ccccc2)C1=O	-	0	0	0	0	0
O=[N+]([O-])C1C(c2ccccc2)C12c1ccccc1-c1ccccc12 (stereo unspecified)	-	5.8µM	6.51µM	-67.4	1.03µM	1.03µM
COC(=O)c1ccc(COc2ccc(/C=C(\C#N)c3nc4ccccc4[nH]3)cc2OC)o1	0	0	0	0	7.3µM	5.8µM
CCc1ccc(Nc2nc3ccccc3c3nnc(C)n23)cc1	-	-	-	-	8.2µM	10µM
O=C(NCc1ccc2c(c1)CCN2C(=O)c1ccncc1)c1cccc(Cl)c1	-	-	-	-	21µM	?
O=C(Nc1ccc(F)cc1)C(c1cccc(F)c1)N1CCN(c2ccncc2)CC1 (stereo unspecified)	-	0	0	0	?	?
COc1ccc(-c2ccc([C@H]3[C@H]4C=CC[C@@H](C)[C@@H]4C(=O)N3Cc3ccccc3)c(F)c2)cc1C	0	0	0	0	15µM	15µM
CCN(Cc1cc2cccc(C)c2[nH]c1=O)C(=O)c1ccccc1OC	0	0	0	0	?	23µM
Cc1ccc(OCC(=O)Nc2cc(-c3nc4cc(Cl)ccc4o3)ccc2C)c(C)c1	-	-	-	-	0	0
CCOC(=O)C1=CCN(S(=O)(=O)c2ccccc2C)C1c1cccc(C)c1 (stereo unspecified)	-	0	0	0	?	?
